# Pf growth 96h – Primary qHTS for delayed death inhibitors of the malarial parasite plastid, 96 hour incubation; Potency, µM (top dose mostly 28.7 µM), most hits filed as inhibitors; P. falciparum luciferase reporter growth, 96 h; hit rate 6.9% among 320,000; AID 504834, 2011
#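 96 h incubation, 37 C, 5% CO2, of luciferase-reporter P. falciparum-infected RBCs (2% hematocrit, 0.05% parasitemia final) with test compounds; endpoint luminescence.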
# Pf growth 48h – Primary qHTS for delayed death inhibitors of the malarial parasite plastid, 48 hour incubation. P. falciparum luciferase growth in erythrocytes, 48 h. Potency, µM (highest dose often 28.7 µM), actives largely listed as inhibitors. hit rate 5.9% among 310,000
#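 Luciferase-expressing P. falciparum in infected erythrocytes (2% hematocrit, 0.1% parasitemia final) in RPMI 1640/0.5% Albumax were exposed to compound for 48 hours at 37 C, 5% CO2; growth read as luminescence.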
# Marburg entry inh – qHTS for inhibitors of binding or entry into cells for Marburg Virus | Marburg virus pseudotyped entry inhibition, cell reporter | Potency, µM (top dose mostly 37.8 µM), most hits filed as inhibitors | hit rate 1.8% among 300,000; calls by dose curve; tested in HEK293 cells
# HCMV inh – qHTS Assay for inhibitors of the human cytomegalovirus (HCMV); HFF cells, HCMV-luciferase reporter, 72 h; stronger effect = lower value; AID 1259415, 2018; hit rate 4.5% among 410,000; activity change, negative = inhibition, % at 57.5 µM; in the data active = activity change below about -60%; inconclusive = no clear call, values can overlap the other calls; inactive = above about -39%
#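 Steps: HFFs plated, 16 h 37C; compounds added; HCMV-luciferase added to MOI 1 PFU/cell; 72 h 37C; OneGlo reagent, 5 min room temperature; luminescence read, normalized to controls.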
# LASV entry inh – qHTS for Inhibitors of binding or entry into cells for Lassa Virus | Lassa virus pseudotype entry inhibition, cell reporter | Potency, µM (top dose mostly 37.9 µM), usual class: inhibitors | AID 540256, 2011 | hit rate 1.2% among 300,000; calls by dose curve; tested in HEK293 cells; note: nearly all actives have a fitted effect of over 50% in size
# HCV inhibitor – qHTS Assay for Inhibitors of Hepatitis C Virus (HCV) | Huh7.5.1 HCVcc-Cre infection, luciferase reporter, 44 h | Potency, µM (top dose mostly 41.8 µM), usual class: inhibitors | hit rate 3.4% among 340,000 | AID 651820, 2012
#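 Reporter virus HCVcc-Cre (~0.5 moi) infects cells exposed to compound; seeding density 1,000 cells/well with 4 h settling beforehand. Luminescence, 15 sec read, taken 44 h post-infection following a 15 min RT substrate incubation.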
# A number is an active result; n = inactive; u = inconclusive; x = no result shown; [ ] = another dose, or the depositor's remark. In the library only some 14% were active in any assay of this set; here they are far more common. Unless noted, calls come from the whole dose curve; as a rule, active = well fitted inhibition curve with a large enough effect; inconclusive = small, poorly fitted or top-dose-only effect, or another doubt; inactive = no such curve, though single readings can be large or run the other way.
SMILES,Pf growth 96h,Pf growth 48h,Marburg entry inh,HCMV inh,LASV entry inh,HCV inhibitor
COc1ccc(NC(=O)c2cc(-c3ccco3)on2)cc1,u,n,u,n,u,n
COc1cc(OC)c(C2C(C(=O)O)c3ccccc3C(=O)N2C)cc1OC (stereo not drawn),15µM,n,n,n,n,n
CCn1c(NCc2c[nH]c3ccccc23)nc2ccccc21,x,x,11µM,n,n,n
Cc1ccc2[nH]cc(C(c3ccccc3)c3cccs3)c2c1 (stereo not drawn),x,x,u,-79,n,x
CCCCCCN(C(=O)CCCCCN1C(=O)NC(c2ccc(Cl)cc2)C(C(=O)OCc2ccccc2)=C1C)C(C(=O)NCCCC)c1ccc(OCC(=O)OC)c(C(=O)OC)c1 (stereo not drawn),u,7.4µM,n,u,n,n[8.37 µM]
CCOc1cc(C(=O)Nc2ccc3nc(N4CCN(C)CC4)cc(C)c3c2)cc(OCC)c1OCC,x,x,5.62µM,-65.7,n,x
Cc1ccc(NC(=O)c2ccc(Cl)c(NC(=O)c3cccs3)c2)cc1,u,n,x,n,x,13µM
OCCCNCc1ccc(-c2ccccc2)cc1,n,u,n,n,n,u
CC(OC(=O)c1ccc([N+](=O)[O-])s1)C(=O)NC1CCCCC1C (stereo not drawn),u,13.1µM,x,n,x,u
O=S(=O)(c1ccc(-c2cnc(C3CC3)o2)cc1)N1CCN(c2cccc(Cl)c2)CC1,x,x,x,n,n,x
Cc1cccc(N2CCN(C(=O)CCc3c(C)nc4ncnn4c3C)CC2)c1C,x,x,n,n,n,x
O=C(Cc1ccc(F)cc1)NC1CCS(=O)(=O)C1 (stereo not drawn),n,n,n,n,n,n
COc1ccc(Nc2ccccc2NC(=O)c2ccccc2Br)cc1,2.08µM,1.65µM,u,u,n,u
COc1cccc2[nH]c(-c3ccccn3)nc12,x,x,x,n,x,x
COc1ccc(S(=O)(=O)N(CC(=O)Nc2ccc(OC)cc2OC)c2ccc(Cl)cc2)cc1,x,x,u,n,u,x
COc1ccc2c(c1)Cc1sc(NC(=O)c3ccco3)nc1-2,u,n,n,n,u,n
CCCCSc1nc2c(cnn2-c2ccccc2)c(=O)n1N,n,n,x,n,x,n
Cc1ccc(Nc2c(-c3ccc(C)o3)nc3cnccn23)cc1,0.74µM,x,x,n,x,n
Cc1ccc(NC(=O)C(=O)NCc2ccc(Cl)cc2)cc1,x,x,x,n,n,x
COc1ccc(C2=C(C)C(=O)N(Cc3ccc(C(=O)Nc4ccc(F)cc4C)cc3)S2(=O)=O)cc1,x,x,x,-63,u,x
CCCCCCc1nc2ccccc2c(=O)n1NC(=O)c1c(O)c2c(n(CC(C)C)c1=O)CCCC2,u,n,n,-93,u,n
O=C(Nc1c(C(=O)c2ccccc2)oc2ccccc12)c1ccc(F)cc1,x,x,n,n,n,x
CCOC(=O)c1c(NC(=O)CSc2nnc3c(n2)[nH]c2ccc(F)cc23)sc(C(C)=O)c1C,u,u,n,n,n,u
Cc1cc(C)n(CCc2nc(-c3ccc(-c4ccccc4)cc3)cs2)n1,n,n,n,-65.2,n,u
CCOC(=O)c1cccc(NC(=O)CSc2nnc(-c3ccoc3C)n2CC)c1,13µM,n,n,n,n,n
SMILES,Pf growth 96h,Pf growth 48h,Marburg entry inh,HCMV inh,LASV entry inh,HCV inhibitor
CCOc1ccc(CN2CCNC(=O)C2CC(=O)NCc2csc(C)n2)cc1 (stereo not drawn),3.3µM,n,u,n,n,x
CCOc1cc(/C=N/NC(=O)C(OC)c2ccccc2)ccc1O (stereo not drawn),n,n,x,n,x,n
COC(=O)C1(C(=O)OC)CC=CCc2ccccc2[C@H]1C[N+](=O)[O-],x,x,n,x,x,x
Cc1c(NC(=O)c2ccc3c(c2)OCO3)cccc1-c1nc2ccccc2o1,n,n,21µM,n,21µM,u
c1cn2c(-c3ccoc3)cncc2n1,x,x,x,n,x,x
O=C(CCCc1ccccc1)Nc1ccc(Br)cc1F,n,n,n,x,n,n
CCc1ccc(OC(C)C(=O)Nc2c(C(=O)c3ccccc3)oc3ccccc23)cc1 (stereo not drawn),x,x,u,n,n,x
Cc1ccc(NC(=O)C2CCN(c3nc4ccccc4[nH]3)CC2)cc1Cl,x,x,x,n,n,x
CC(C)(C)NC(=O)C(c1ccc(-c2ccccc2)cc1)N(C[C@H]1CC[C@@H]([C@@H]2CC[C@H](CO)O2)O1)C(=O)c1ccc2ccccc2c1 (stereo partly drawn),x,x,x,-100,x,u
CCOc1ccc(S(=O)(=O)N(C)C)cc1-c1nc2c(C(C)(C)C)nn(C)c2c(=O)[nH]1,u,n,n,n,n,n
CCCCCCN(C(=O)CCCCCN1C(=O)NC(c2ccc(-c3ccccc3)cc2)C(C(=O)OCc2ccccc2)=C1C)C(C(=O)NCCCC)c1ccc(OCC(=O)OC)c(C(=O)OC)c1 (stereo not drawn),2.6µM,2.3µM,x,n,x,x
O=C(CCCCCN1C(=O)CCC1=O)Nc1ccc(Cl)c(C(F)(F)F)c1,x,n,n,-64,n,n
CCOC(=O)c1ccc(N2C(=O)c3n[nH]c(-c4cccs4)c3C2c2cccc(OC)c2)cc1 (stereo not drawn),x,x,10µM,-107,u,x
COC(=O)c1ccc(NC(=O)c2cc(S(=O)(=O)N3CCc4ccccc43)cn2C)cc1,x,x,x,n,n,x
Cc1ccc(S(=O)(=O)NCC(=O)N(CC(=O)NCc2ccco2)Cc2ccco2)cc1,13µM,n,u,n,n,n
CC(C)CNC(=O)C1(C)CCCN1Cc1ccccc1OC(F)F (stereo not drawn),x,x,x,n,x,x
CC(C)c1nnc(NC(=O)c2nc(S(=O)(=O)Cc3ccc(F)cc3)ncc2Cl)s1,n,n,u,-102,u,u
COCCOC(=O)c1[nH]c2c(c1C)C(=O)CC(c1ccc(OC)c(OC)c1)C2 (stereo not drawn),n,n,x,u,x,10µM
COc1ccccc1NC(=O)c1oc2ccccc2c1NC(=O)c1ccc(S(=O)(=O)N(C)C)cc1,x,x,n,n,n,x
CSc1ccccc1C(=O)NCCc1ccc(S(=O)(=O)N2CCCCC2)cc1,x,5.22µM,n,-102.2,n,n
CCOC(=O)c1ccccc1NC(=O)NC(C)c1c(-n2cccc2)sc(C)c1C (stereo not drawn),x,x,n,n,x,x
COc1ccc2c(c1)[C@@H](NCc1ccccn1)[C@H](C)[C@@H](c1ccccc1)N2C(=O)NC(C)C,x,x,x,n,x,x
COC(=O)c1c(NC(=O)c2ccc(C)cc2)sc(Cc2ccccc2)c1C,n,u,n,n,n,n

# Source: PubChem
